# Screening data from PubChem.
# LASV entry inh: qHTS for Inhibitors of binding or entry into cells for Lassa Virus; Lassa virus pseudotype entry inhibition, cell reporter; Potency, µM (series often up to 37.9 µM), for the others: top-dose activity change, negative = inhibition, actives largely listed as inhibitors; actives 1.2% (n = 300,000); AID 540256, 2011; calls by dose curve; tested in HEK293 cells; also: potency is read from the fitted curve at half-maximal effect; nearly all actives have a fitted effect of over 50% in size
# Marburg entry inh: qHTS for inhibitors of binding or entry into cells for Marburg Virus; Marburg virus pseudotyped entry inhibition, cell reporter; Potency, µM (doses to about 37.8 µM), inactives show at the highest dose activity change, negative = inhibition, usual class: inhibitors; actives 1.8% (n = 300,000); calls by dose curve; tested in HEK293 cells; also: potency is read from the fitted curve at half-maximal effect
# HCMV inh: qHTS Assay for inhibitors of the human cytomegalovirus (HCMV) | HFF cells, HCMV-luciferase reporter, 72 h; active compounds read low | activity change, negative = inhibition, % at 57.5 µM | actives 4.5% (n = 410,000); in the data active = activity change below about -60%; inconclusive = no clear call, values can overlap the other calls; inactive = above about -39%
#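 Cell-based, HFFs, 1000 cells/well, 16 h 37C; cpds in DMSO + HCMV-luc, MOI 1 PFU/cell; 72 h 37C; OneGlo luminescence after 5 min RT; norm. to buffer vs Salinomycin 10uM.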
# FMDV antiviral: High Throughput Screening for Foot and Mouth Disease Virus Antivirals | Potency, µM (top dose mostly 57.9 µM), inactives show at the top dose activity change, negative = inhibition, usual class: inhibitors | FMDV antiviral cell-based qHTS | actives 1.2% (n = 410,000); calls by dose curve; tested in HEK293T cells; also: read-out not given here; potency is read from the fitted curve at half-maximal effect; nearly all actives have a fitted effect of over 45% in size
# * = called active by the depositor; ? = inconclusive; / = no result given; ! = not active in a repeat; [ ] = dose if it differs, or a comment. Compounds with a hit are over-represented: about 6.2% of the library has one in this group of screens. % is scaled to controls: 0 for no effect and ±100 for the full control effect.
SMILES,LASV entry inh,Marburg entry inh,HCMV inh,FMDV antiviral
Clc1ccc(CN2CCCCCCC2)cc1Cl,-6%,11%,9,-10%
Cc1cc(C)cc(NC(=O)Cn2cc(C(=O)C3CCCCC3)c3ccccc32)c1,9%[46.1 µM],0%[46.1 µM],-28,-16%
Cc1ccc2c(C)c(C(=O)N(Cc3ccc(Cl)cc3)C3CCS(=O)(=O)C3)oc2c1 (configuration not stated),-29%[46.1 µM],-23%[46.1 µM],7,-14%
Nc1ccccc1C(=O)NNC1=C(C(=O)C(F)(F)F)CCC1,-21%,6%[46.1 µM],-85*,7%
Cc1nc2ccc(Br)cn2c(=O)c1Cl,-5%,-3%,-33,4µM*
Clc1ccc(C2=Nn3c(nnc3-c3cc(-c4ccccc4)n[nH]3)SC2)cc1,?,?,41,?
Cc1ccccc1OCC(=O)Nc1ccc2nc(SCC(=O)N3CCOCC3)sc2c1,7%[46.1 µM],-20%[46.1 µM],-78*,28µM*
CCN(CC)C(=O)C1CCCN(c2ncnc3c2cnn3-c2ccc(Cl)cc2)C1 (configuration not stated),/,/,-68*,20µM*
COC(=O)c1cc(=O)n(Cc2ccc(F)cc2)c(=Nc2ccccc2)s1,/,/,-14,?
O=C(NNc1nc(-c2ccccc2)cs1)c1cccs1,?,?,-8,22%
CC(Oc1ccc(Cl)cc1Cl)c1nc(-c2ccc(NC(=O)c3ccco3)cc2)no1 (configuration not stated),?,?,-93*,-20%
COc1cccc(-c2cc(C(=O)Nc3ccc(N(C)C(C)=O)cc3)c3cc(Br)ccc3n2)c1,/,/,-97*,?
Cc1nc(N)sc1C(=O)N/N=C/c1c[nH]c2ccccc12,10%,2.9µM*,62,/
O=S1(=O)N[C@H](Cc2ccccc2)COc2cc(Br)ccc21,?,/,-17,/
COC(=O)/C=C1\SC(=NC(=O)c2cccc([N+](=O)[O-])c2)NC1=O,-1%[46.1 µM],3%[46.1 µM],4,14µM*
Cc1nc(NCCc2cnc[nH]2)c2oc3ccccc3c2n1,11%,2%,34,/
COc1ccc(C2=Nn3c(nnc3-c3ccccc3Cl)SC2)cc1OC1CCCC1,/,/,-94*,32µM*
Cc1cccc(/C=N/Nc2cc(N3CCOCC3)nc(N3CCOCC3)n2)c1,?,1.4µM*,-15,0%
CN1C(=O)/C(=C\c2ccc(Br)s2)C(=O)NC1=S,0%[46.1 µM],?,-1,32µM*
C=C(C)Cn1c2ccc(NC(=O)NCc3ccccc3)cc2c(=O)n1C,/,/,10,27%
COc1ccccc1CN(Cc1cc2cc(C)ccc2[nH]c1=O)Cc1nnnn1Cc1ccco1,?,13µM*,-4,?
CCOc1ccc(S(=O)(=O)NCC(c2ccc3c(c2)OCO3)N2CCN(C)CC2)cc1 (configuration not stated),?,7.9µM*,-21,-2%
COc1ccccc1CNc1ncnc2sccc12,?,6.3µM*,-76*,-28%
CCN(CC)CCCN1C(=O)CSC1c1ccc2c(c1)OCO2 (configuration not stated),11%,-5%,29,-11%
COc1cc(NC(=O)CN2C(=O)CN(C)C2=O)c(C)cc1[N+](=O)[O-],?,?,-2,3%
SMILES,LASV entry inh,Marburg entry inh,HCMV inh,FMDV antiviral
Cc1ccc(-c2csc3ncnc(NCCN4CCOCC4)c23)cc1,?,11µM*,-70*,-7%
O=C(Nc1sc2c(c1C(=O)O)CCCCC2)c1ccccc1,?,7.1µM*,11,-19%
COc1ccc(CN2C(=O)c3ccccc3C(/C=N\OCc3ccc(F)cc3)C2=O)cc1 (configuration not stated),-3%,-25%,-91*,?
Cc1c(CC(=O)NCCCCCC(=O)O)c(=O)oc2cc3c(cc12)CCC(C)(C)O3,-23%,?,-15,-16%
COc1ccc(C(=O)N2CCc3cc(OC)c(OC)cc3C2c2ccc(OC)c(OC)c2)cc1 (configuration not stated),5µM*,?,42,-10%
CCSc1nc(-c2ccc(OC)cc2)nc2c1Cc1c(CO)cnc(C)c1O2,-6%[46.1 µM],/,?,-11%
O=C1c2ccccc2-c2nnc(-c3ccccc3)cc21,?,?,12,-18%
Cc1cccc(Cl)c1N=CN1c2ccccc2-n2cccc2C1CCc1ccccc1 (configuration not stated),/,/,8,/
COC(=O)Nc1nc2ccc(Oc3ccc(NC(=O)Nc4cccc(Br)c4)cc3)cc2[nH]1,18µM*,/,/,/
Cc1ccc(Oc2nnc(-c3cccs3)c3ccccc23)cc1C,-16%,?,-62*,?
O=C(Nc1ccc(Cl)cn1)C1CCN(S(=O)(=O)c2cccs2)CC1,/,/,-72*,?
O=S(=O)(Nc1cccc(C(F)(F)F)c1)c1ccc(-c2cnc(C3CC3)o2)cc1,?,/,-38,-2%
CCOC(=O)c1ccccc1NC(=O)NC(C)c1c(-n2cccc2)sc(C)c1C (configuration not stated),/,1%[46.1 µM],-4,-19%
Cc1ccc(Cn2ncc3c(NN)ncnc32)cc1,?,-5%,-86*,6%
O=C(c1ccco1)N1CCN(c2cc(N3CCOCC3)c(F)cc2[N+](=O)[O-])CC1,?,-14%[46.1 µM],-103*,-13%
Cc1cc(C)cc(NC2=C(c3ccccc3)C(=O)c3ccccc32)c1,2%[46.1 µM],6%[46.1 µM],-24,?
COc1ccc2c(c1)C(=O)/C(=C/C=C/c1ccccc1)CC2,-3%,1%,-38,6%
Cc1cc(C)cc(NC(=O)c2cc(S(=O)(=O)N3CCCCCC3)cn2C)c1,1%[46.1 µM],/,-4,-13%
O=C(c1ccc2c3c(cccc13)CC2)C1CCCN(Cc2ccncc2)C1 (configuration not stated),/,/,-69*,?
CC1(C)CC(CC(=O)NNc2nc(-c3ccccc3)cs2)C(=O)O1 (configuration not stated),12%,1.3µM*,-19,-6%
CN(C)CCNC(=O)C(=O)NCC1OCCN1S(=O)(=O)c1cc(F)ccc1F (configuration not stated),-1%,12%,-61*,-13%
Cc1ccsc1C(=O)C1CCCN(Cc2cccn2-c2ccccn2)C1 (configuration not stated),?,5.6µM*,-66*,?
CCN(CC)S(=O)(=O)c1ccc(-c2nnc(SCC(=O)N3CCc4ccccc43)o2)cc1,?,?,-87*,/
Cc1cccc(N(C)S(=O)(=O)c2c(C(=O)N3CCCCCC3)c(C)n(C)c2C)c1,0%[46.1 µM],/,-8,8%
O=C(Nc1ccccc1-c1nc2ccccc2o1)c1ccc2c(c1)OCCO2,/,-1%,/,/
COc1ccc(CC(=O)Nc2cccc(S(=O)(=O)N3CCCC3)c2)cc1OC,/,/,-85*,-27%
O=S1(=O)N[C@@H](Cc2ccccc2)COc2cc(N3CCCCC3)ccc21,/,?,-21,/
O=C(/C(=C/c1ccncc1)n1ccnc1)c1ccc(Cl)cc1Cl,/,/,?,22µM*
